# Laboratory results reported in PubChem BioAssay AID485317 (Broad Institute, 2010).
# Out of some 290,000 compounds screened, about 11,000 (3.8%) were called active. The list comes from a sample in which actives are over-represented; it also holds similar structures and randomly drawn compounds. A number with no mark means an inactive call.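 Rule for the calls: active = mean replicate inhibition above about 79%, with every replicate also reaching it (limit read from the data); inconclusive = only one of the two criteria met; inactive = mean below limit and not every replicate reaching it.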
# Biological target: FAD-linked sulfhydryl oxidase ALR (Homo sapiens) (UniProt P55789)
# Assay: ALR-catalysed DTT oxidation blockers – biochemical, H2O2 detection, HRP-luminol luminescence, single point, primary screen (AID 485317)
# Settings: purified ALR, hits give high values, concentration not given here
# FAD-linked sulfhydryl oxidase ALR (Homo sapiens), sequence (P55789 whole entry, looked up): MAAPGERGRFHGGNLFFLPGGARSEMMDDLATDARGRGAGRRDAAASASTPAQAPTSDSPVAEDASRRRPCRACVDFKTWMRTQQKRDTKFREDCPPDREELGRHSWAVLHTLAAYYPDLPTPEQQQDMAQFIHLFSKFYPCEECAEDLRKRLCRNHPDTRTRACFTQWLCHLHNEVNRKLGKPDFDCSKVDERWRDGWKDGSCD
row,Structure (SMILES),inhibition
1,O=C(CSc1nc2[nH]ncc2c(=O)[nH]1)Nc1ccc(F)cc1,-2.71%
2,Cc1ccc(F)cc1S(=O)(=O)Nc1cccc(C(=O)N2CCCC(C(N)=O)C2)c1 (stereo not given),-5.56%
3,O=C(Nc1nnc(-c2ccccc2)o1)c1cccc(S(=O)(=O)N2CCOCC2)c1,9.18%
4,COc1ccc(NC(=O)CN(C)C(=O)c2cc(-c3ccc(C)o3)nc3ccccc23)cc1,-3.77%
5,C[C@H](CO)N1C[C@H](C)[C@@H](CN(C)S(=O)(=O)c2ccc(F)cc2)Oc2ccc(NC(=O)CCC(F)(F)F)cc2C1=O,-3.84%
6,CCc1ccc(-c2cc(C(=O)NCc3ccco3)c3ccccc3n2)s1,52.8%
7,COc1cc(C(=O)NCc2nnc(SCC(=O)Nc3nc4ccc(C)cc4s3)o2)cc(OC)c1OC,96.6% (active)
8,COc1ccc(-c2cc(-c3ccc(N)cc3)nc(N)c2C#N)cc1OC,98.9% (active)
9,Cc1ccccc1-c1cc(C(=O)NCC2CC2)n(CC2CC(c3cccnc3)=NO2)n1 (stereo not given),10.4%
10,Nc1ccc(-c2nnc(-c3ccccc3)o2)cc1,36.1%
11,CCCC[C@@H]1CN=C(N)N1CCc1cc(C(F)(F)F)cc(C(F)(F)F)c1,-42.9%
12,O=C(NCCc1ccccc1)c1ccc2c(c1)N(Cc1ccccc1)CCS2,10.1%
13,O=C(CSCc1ccc([N+](=O)[O-])cc1)Nc1cccc(C(=O)Nc2ccccc2C(=O)O)c1,99% (active)
14,Nc1c(N(CCCO)C(=O)C2CCCC2)c(=O)[nH]c(=O)n1Cc1ccccc1,2.17%
15,Cc1cccc(C)c1Nc1nnc(SCC(=O)NCCCN2CCCC2=O)s1,3.02%
16,CC1=CC(C)(C)Nc2ccc(OC(=O)C(Cc3ccccc3)N3C(=O)C4CCCCC4C3=O)cc21 (stereo not given),-22.1%
17,COc1cc(SC#N)ccc1N=Cc1c(C)[nH]n(-c2ccc(C)cc2)c1=O,99.6% (active)
18,O=C(CNC(=O)c1cccnc1)N/N=C/c1cccnc1,-3.02%
19,CC(=O)C(CC(=O)N1CCCC1)C(=O)Nc1ccc(Cl)cc1 (stereo not given),23.9%
20,CCOC(=O)[C@@H]1[C@H]2COc3ccc(Br)cc3[C@H]2N2C(=O)N(c3ccc(C)cc3)C(=O)[C@@]12C,-4.73%
21,CC(=O)c1ccc2c(c1)c1ccccc1n2CC(C)C,-8.57%
22,C=CC[C@H](CC(=O)OC(C)(C)C)C(=O)OC[C@H]1CCCN1C(=O)[C@H](CC=C)CC(=O)N(CCO)Cc1ccccc1,-5.27%
23,CCc1ccccc1OCC(=O)Nc1ccc(C)c(S(=O)(=O)N2CCCCCC2)c1,-0.917%
24,Cc1ccc(NC(=O)C(c2ccccc2)N2CCN(C(=O)c3ccco3)CC2)cc1 (stereo not given),-2.06%
25,CC[N+](C)(CC)CCC[n+]1c(-c2ccccc2)c2cc(N)ccc2c2ccc(N)cc21,90.7% (active)
26,Cc1ccc(NC(=O)c2cccc(S(=O)(=O)N3CCCc4ccccc43)c2)nc1,-1.14%
27,COc1ccc2[nH]c(C(=O)N/N=C/c3cc(OC)c(OC)c(OC)c3)cc2c1,90.9% (active)
28,Cc1ccccc1-c1n[nH]c(=S)n1C,93.4% (active)

row,Structure (SMILES),inhibition
1,Cc1ccc(CNC(=O)c2c(-c3ccccc3)noc2C)cc1,-6.06%
2,CCOc1ccc(-c2ccc(SCC(=O)N3CCOCC3)nn2)cc1,-5.59%
3,CCn1c2ccccc2c2cc(NC(=O)C/C(C)=N/NC(=O)c3ccccc3N)ccc21,-1.26%
4,CCN(c1ccccc1)S(=O)(=O)c1ccc(C(=O)Nc2ccccc2OC)cc1,2.02%
5,O=C(Nc1ccccc1N1CCCCC1)c1ccc2nccnc2c1,-6.64%
6,CC(C)n1ncc2c(C(=O)NCc3ccccc3CN(C)C)cc(C3CC3)nc21,-20.5%
7,NS(=O)(=O)c1ccc(NC2=CC(c3ccc(F)cc3)N(c3ccc(S(N)(=O)=O)cc3)C2=O)cc1 (stereo not given),97.6% (active)
8,COc1ccc(C(=O)C2CCCN(C(=O)c3ccc(OC)o3)C2)c(C)c1 (stereo not given),-4%
9,COc1ccc2c(c1)cc1n2CCN=C1NN,97.6% (active)
10,Cc1cc(OCC(=O)N(C)c2c(N)n(Cc3ccccc3)c(=O)[nH]c2=O)c(C(C)C)cc1Cl,-4.09%
11,CCOC(=O)C1CCCN(C(=O)c2ccc(C)c(S(=O)(=O)N3CCCCC3)c2)C1 (stereo not given),-0.131%
12,COc1ccc(Cl)cc1NC(=O)CN(C)C(=O)c1ccc2n[nH]nc2c1,2.11%
13,Cc1cc(=O)oc2c(C)c(OCC(=O)NCCN3CCOCC3)ccc12,-3.13%
14,CN(C)c1ccc(/C=N/N(Cc2ccccc2)c2ccccc2)cc1,-4.17%
15,CC(NC(=O)C(C)(C)C)C(c1cccs1)N1CCN(Cc2ccccc2)CC1 (stereo not given),-4.94%
16,COCC(=O)Nc1c(I)c(C(=O)NCC(O)CO)c(I)c(C(=O)N(C)CC(O)CO)c1I (stereo not given),-12.2%
17,Cc1ccc(-c2ccnc3[nH]n(-c4ccccc4)c(=O)c23)cc1,1.8%
18,Cc1cc(NC(=O)C(C)N2C(=O)c3ccccc3S2(=O)=O)no1 (stereo not given),3.27%
19,COc1ccc(C(=O)Nc2cccc(NC(=O)c3ccc(OC)cc3OC)n2)c(OC)c1,-5.93%
20,O=C(Nc1ccc2c(c1)OCCO2)C1CCCN(c2ncccn2)C1 (stereo not given),-3.09%
21,COc1ccc2sc(N(CCCN(C)C)C(=O)c3ccc(S(=O)(=O)N(C)C4CCCCC4)cc3)nc2c1,-5.65%
22,Cc1ccc(S(=O)(=O)N2CCN(C(=O)c3cccs3)CC2)cc1,-6.58%
23,Cc1cc(N/N=C/c2ccccc2F)c2ccccc2n1,98.4% (active)
24,CCOc1cc(C(=O)Nc2ccc(S(=O)(=O)Nc3cnc4ccccc4n3)cc2)cc(OCC)c1OCC,27.5%
25,Cc1cc(C)cc(OCC(=O)Nc2ccc(N3CCOCC3)cc2N2CCOCC2)c1,7.88%
26,CCCCN(C(=O)C1=NN(c2cc(C)ccc2C)C(=O)CC1)c1c(N)n(CCC)c(=O)[nH]c1=O,0.0423%
27,O=C(NCc1ccncc1)c1ccc(NS(=O)(=O)c2cccc([N+](=O)[O-])c2)cc1,-17.6%
